Inconclusive results are not listed. Entries that show only a call come without a potency. The source made the active and inactive calls. Calls come from the whole dose curve; as a rule, active = well fitted inhibition curve with a large enough effect; inconclusive = small, poorly fitted or top-dose-only effect; inactive = flat fitted curve, though single readings scatter. Where a SMILES comes first, the peptide text is derived from it. [ ]: non-standard residue; d: D form. pGlu = O=C1CC[C@@H](C(=O)O)N1; Thz = O=C(O)[C@@H]1CSCN1
These compounds were tested against Calcium and integrin-binding protein 1 (Homo sapiens) (UniProt Q99828) (assay: Primary qHTS for Identification of Calcium Integrin Binding Protein 1 (CIB1) Competitor (AID 1508620;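 note: GST tagged CIB1 binding a fluorescein labelled alphaIIb integrin peptide tracer; top concentration of the series differs between compounds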)). Details: CIB1-GST / FITC-alphaIIb peptide fluorescence polarization; series mostly up to 114 µM.
From the text: Assay Provider: Ulhas P. Naik, PhD Sidney Kimmel Medical College Thomas Jefferson University, Philadelphia, PA Primary function of platelets is to maintain hemostasis. At the site of vascular injury, platelets adhere to adhesive proteins such as collagen and von Willebrand factor. Adherent platelets are activated and generate soluble platelet agonists such as thrombin, ADP and thromboxane A2. Following exposure of circulating platelets to these agonists, results in platelet shape change, granule secretion and activation of platelet integrin alphaIIb-beta3. Ligand binding to activated integrin alphaIIb-beta3 triggers outside-in signaling, leading to platelet aggregation, stabilization of platelet plug, and clot retraction. Upon atherosclerotic plaque rupture also causes platelet plug formation, which underlies a number of cardiovascular diseases such as myocardial infraction and stroke. A number of anti-platelet drugs such as aspirin, clopidogrel, prasugrel, vorapaxar, and eptifibatide are currently available to prevent the thrombotic complications. However, these anti-platelet agents have several limitations including inherent variability in individual responses, developing resistance, and serious bleeding side effects. For these reasons they are not suitable for long-term protection. Based on the experiences with current anti-platelet drugs, it appears that the most useful therapeutic approach is to intersect the secondary responses such as integrin outside-in signaling or recruitment of platelets by TxA2 and secreted ADP. Compounds, which can largely preserve the primary hemostatic function of platelets but inhibit secondary response will be most desired therapeutic agents for treatment of cardiovascular disease. CIB1 is a calcium integrin binding protein, which specifically interact with the alphaIIb subunit of integrin alphaIIb-beta3. Binding of CIB1 to alphaIIb regulates the outside-in signaling in platelets, which is needed for thrombus stabilization and thrombus growth. […] Therefore, we propose that discovery of a small molecule that can prevent the association of CIB1 and alphaIIb-beta3 will be a potential anti-platelet agent that can block the thrombus formation without undue effect on hemostasis. Reference: [1] Naik MU, Nigam A, Manrai P, et al. CIB1 deficiency results in impaired thrombosis: the potential role of CIB1 in outside-in signaling through integrin alpha IIb beta 3. J Thromb Haemost.
PROTOCOL TABLES SEQUENCE No. (1, 2, 3, etc.); […] (e.g., Cells, Incubation, Reagent, etc.); VALUE and DESCRIPTION. 1; Reagent; 3 uL; Protein or buffer (4/3x) 2; Compound; 46 nL; Control inhibitor / compound library 3; Time; 15 min; Room temperature incubation 4; Reagent; 1 uL; Fluorescent labeled peptide (4x) 5; Time; 1000 rpm; Centrifuge 6; Time; 15 min; Room temperature incubation 7; Detection; Ex 480/ Em 540; ViewLux Fluorescence Read NOTES (numbers refer to sequence above) 1; Protein Mixture: C1B1-GST (final concentrations of 1 uM). […] 3; Room temperature incubation. 4; Fluorescent Labeled Peptide: FITC-aIIb (final concentration of 100 nM). Sequence of alphaIIb peptide: Acetyl-[…]-FITC (purity is 95.83%). 5; Centrifuge 1000 rpm (164 g) for 15 seconds. 6; Room temperature incubation. 7; ViewLux Fluorescent Polization Read: excitation = 480(20) / emission = 540(25) S and P; FITC Dichroic mirror.

Chain of Calcium and integrin-binding protein 1 (Homo sapiens) (Q99828 whole entry, looked up): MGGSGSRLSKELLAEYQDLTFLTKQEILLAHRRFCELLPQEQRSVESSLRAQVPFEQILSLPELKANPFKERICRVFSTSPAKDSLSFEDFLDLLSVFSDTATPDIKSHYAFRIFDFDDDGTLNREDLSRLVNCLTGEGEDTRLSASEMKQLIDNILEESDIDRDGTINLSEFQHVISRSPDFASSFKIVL

Question: For `CC(=O)O[C@H]1C[C@@]2(C)[C@@H](C[C@@H](O)[C@H]3[C@@]4(C)CC[C@@H](O)[C@@H](C)[C@@H]4CC[C@@]32C)/C1=C(\CCC=C(C)C)C(=O)O`, which Potency is on record?
Answer: The Potency was “inactive”.

Question: For `CCCCN(CC)c1nc(C)nc2c1c(C)cn2-c1c(C)cc(C)cc1C`, which Potency is on record?
Answer: Its Potency is “inactive”.

Question: Which Potency does the source give for `Cc1c(Nc2ncccc2C(=O)O)cccc1C(F)(F)F` here?
Answer: The Potency was “inactive”.

Question: `CC1(C)[C@@H](O)CC[C@]2(C)[C@H]3C(=O)C=C4[C@@H]5C[C@@](C)(C(=O)O)CC[C@]5(C)CC[C@@]4(C)[C@]3(C)CC[C@@H]12` was tested. Which Potency did it give?
Answer: The Potency was “inactive”.

Question: How did the Potency turn out when `Fc1ccc2[nH]c(CN3CCN(c4ccccn4)CC3)cc2c1` was run?
Answer: The Potency was “inactive”.

Question: How did the Potency turn out when `O=C(O)Cc1ccc(-c2ccccc2)cc1` was run?
Answer: Its Potency is “inactive”.

Question: How did the Potency turn out when `C=CCCCCCCCCC(=O)O` was run?
Answer: The Potency was “inactive”.

Question: With `COC(=O)C1=C(C)NC(C)=C(C(=O)OCC(C)=O)C1c1ccccc1[N+](=O)[O-]` (stereo not given) as the compound, how does the Potency read?
Answer: Its Potency is “inactive”.

Question: `CCCCCCCCCCCC(=O)[O][Sn]([CH2]CCC)([CH2]CCC)[O]C(=O)CCCCCCCCCCC` was tested. Which Potency did it give?
Answer: The Potency was “inactive”.

Question: Which Potency does the source give for `Cc1nc2ccccc2n1Cc1ccc(Cl)cc1` here?
Answer: The Potency was “inactive”.

Question: Which Potency does the source give for `NCCO` here?
Answer: The Potency was “inactive”.

Question: How did the Potency turn out when `Cc1c(C(=O)O)c(O)cc2c1C(=O)c1c(O)c([C@@H]3O[C@H](CO)[C@@H](O)[C@H](O)[C@H]3O)c(O)c(O)c1C2=O` was run?
Answer: The Potency was “inactive”.

Question: How did the Potency turn out when `COc1cc(/C=C/C(=O)N2CCN(CC(=O)N3CCCC3)CC2)cc(OC)c1OC` was run?
Answer: The Potency was “inactive”.

Question: With `CC(C(=O)O)c1ccc(C(=O)c2ccccc2)s1` (stereo not given) as the compound, how does the Potency read?
Answer: Its Potency is “inactive”.

Question: `COc1cc2c3cc1Oc1cc(ccc1O)C[C@@H]1c4c(cc(OC)c(O)c4Oc4ccc(cc4)C[C@@H]3N(C)CC2)CC[N+]1(C)C` was tested. Which Potency did it give?
Answer: Its Potency is “inactive”.

Question: For `O=C(/C=C/c1ccccc1)NCCO`, which Potency is on record?
Answer: Its Potency is “inactive”.

Question: For `O=C1CC[C@@H](C(=O)N2CSC[C@H]2C(=O)O)N1` ([pGlu]-[Thz]-OH), which Potency is on record?
Answer: The Potency was “inactive”.

Question: How did the Potency turn out when `CCNC(=O)[C@H]1O[C@@H](n2cnc3c(N)nc(NCCc4ccc(CCC(=O)O)cc4)nc32)[C@H](O)[C@@H]1O` was run?
Answer: Its Potency is “inactive”.

Question: How did the Potency turn out when `O=C(O)/C=C\C(=O)O` was run?
Answer: Its Potency is “inactive”.

Question: How did the Potency turn out when `Cc1c(N)c(=O)n(-c2ccccc2)n1C` was run?
Answer: The Potency was “inactive”.

Question: Which Potency does the source give for `O=c1[nH]c2ccccc2n1CCCN1CCN(C(c2ccccc2)c2ccccc2)CC1` here?
Answer: The Potency was “inactive”.

Question: `O=C(O)CC1CC(c2ccccc2)=NO1` (stereo not given) was tested. Which Potency did it give?
Answer: The Potency was “inactive”.

Question: Which Potency does the source give for `Cc1ccc(C(=O)c2ccc(CC(=O)O)n2C)cc1` here?
Answer: The Potency was “inactive”.

Question: `C#C[C@]1(O)CC[C@H]2[C@@H]3CCc4cc(O)ccc4[C@H]3CC[C@@]21C` was tested. Which Potency did it give?
Answer: The Potency was “inactive”.

Question: With `Cc1ccc(O)c(-n2nc3ccccc3n2)c1` as the compound, how does the Potency read?
Answer: Its Potency is “inactive”.

Question: How did the Potency turn out when `CS(=O)(=O)c1ccc(-n2nc(C(F)(F)F)cc2-c2ccc(F)cc2)cc1` was run?
Answer: Its Potency is “inactive”.

Question: For `CNC(=O)c1c(I)c(NC(=O)CCCCC(=O)Nc2c(I)c(C(=O)O)c(I)c(C(=O)NC)c2I)c(I)c(C(=O)O)c1I`, which Potency is on record?
Answer: Its Potency is “inactive”.

Question: `CN(C)CCn1nnnc1SCC1=C(C(=O)O)N2C(=O)[C@@H](NC(=O)Cc3csc(N)n3)[C@H]2SC1` was tested. Which Potency did it give?
Answer: Its Potency is “inactive”.

Question: Which Potency does the source give for `COc1cc(NC(C)CCCN)c2ncccc2c1` (stereo not given) here?
Answer: The Potency was “inactive”.

Question: How did the Potency turn out when `O=C(O)c1ccccc1Nc1cccc(C(F)(F)F)c1` was run?
Answer: Its Potency is “inactive”.

Question: For `O=C(Nc1ccc2[nH]ncc2c1)C1CCC1`, which Potency is on record?
Answer: The Potency was “inactive”.

Question: Which Potency does the source give for `CC(N)C(=O)OC(C)(C)Cc1ccc(Cl)cc1` (stereo not given) here?
Answer: The Potency was “inactive”.

Question: How did the Potency turn out when `c1ccc2sc(SN3CCOCC3)nc2c1` was run?
Answer: The Potency was “inactive”.

Question: `CCOc1ccc2nc(S(N)(=O)=O)sc2c1` was tested. Which Potency did it give?
Answer: Its Potency is “inactive”.

Question: Which Potency does the source give for `CN(C)c1ccc(N=NS(=O)(=O)O)cc1` here?
Answer: The Potency was “inactive”.

Question: How did the Potency turn out when `COc1cc(CNC(=O)CCCC/C=C/C(C)C)ccc1O` was run?
Answer: Its Potency is “inactive”.

Question: Which Potency does the source give for `CC(=O)c1ccc(OCC(=O)N2CCCCC2)cc1` here?
Answer: Its Potency is “inactive”.

Question: `COC(=O)Nc1nc2ccc(C(=O)C3CC3)cc2[nH]1` was tested. Which Potency did it give?
Answer: The Potency was “inactive”.

Question: For `[O-][n+]1ccccc1SSc1cccc[n+]1[O-]`, which Potency is on record?
Answer: Its Potency is “inactive”.

Question: `O=C1CN(/N=C/c2ccc([N+](=O)[O-])o2)C(=O)N1` was tested. Which Potency did it give?
Answer: The Potency was “inactive”.

— PubChem BioAssay (NCATS)
